About 550 (1.1%) of roughly 48,000 compounds were called active. Not shown: some 4% with an inconclusive outcome. This is one part of a sample in which actives are shown more often than they occur. Values without a mark were called inactive. No stated cut-off is given here; in the data, active means potency below about 15 µM; inconclusive means mostly about 16 µM to 33 µM; inactive means weaker than that.
Each compound was assayed against Lysosomal acid glucosylceramidase (Homo sapiens) (UniProt P04062) (assay: Glucocerebrosidase). Conditions: purified enzyme, resorufin glucoside fluorescence (screen aimed at inhibitors), 20 min.
Description: NCGC Assay Overview: Beta-glucocerebrosidase catalyzes the hydrolysis of beta-glucocerebroside to glucose and ceramide. The inherited deficiency of beta-glucocerebrosidase results in Gaucher disease, which is characterized by a wide variety of symptoms including hepatosplenomegaly, anemia, thrombocytopenia, bony lesions and bone marrow infiltration with characteristic storage cells, known as Gaucher cells. There are also forms of the disorder affecting the central nervous system. Patients with the same genotypes can manifest with diverse clinical presentations and it is believed that improper folding and trafficking of beta-glucocerbrosidase may contribute to the phenotypes observed. Low molecular weight molecules, acting as chaperones, may potentially restore trafficking of misfolded beta-glucocerebrosidase from the endoplasmic reticulum to the lysosomes, thereby enhancing functional lysosomal beta-glucocerebrosidase activity. Using normal beta-glucocerebrosidase, an assay was developed to screen for small molecule inhibitors that could potentially act as molecular chaperones on the mutant forms [developed with NIH investigator Dr. Ellen Sidransky's laboratory]. Two pro-fluorescent substrates were chosen for two screens against a small molecule library. One beta-glucocerebrosidase assay used Resorufin beta-D-Glucopyranoside (Marker Gene Technology Inc.), generating a red fluorescent product. The second assay used Fluorescein di-beta-D-Glucopyranoside, generating a blue fluorescent product. […] The IC50 values of Conduritol B Epoxide, a known glucocerebrosidase inhibitor, were determined to be 87.5 uM and 117 uM, respectively. The use of two difference pro-fluorescent substrates in the screens helped to eliminate false positives. All compounds were screened in a titration series resulting in AC50s (e.g., IC50s or EC50s).
NCGC Assay Protocol Summary: Both enzyme and substrate were diluted in buffer composed of 50mM citric acid/KH2PO4, 10mM sodium taurocholate and 0.01% tween-20 at pH 5.9. The final concentration of the enzyme was 0.2 nM in both assays. The compound library was titrated in 7 to 15 concentrations for the primary screens with a final concentration ranging from 0.6 nM to 50 uM. This particular assay protocol is for the "red" substrate, and it was performed in 1536-well plate format as follows: Red fluorescence substrate assay: 2 uL enzyme 23 nL compound 1 uL substrate (final concentration of 30 uM) Incubate at room temperature (RT) for 20 minutes Read the plate in Viewlux plate reader (Ex=548(7) and Em=600(10)).
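Further: the screen sought inhibitors.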
Potency means the concentration at half of the fitted maximal effect.

Lysosomal acid glucosylceramidase (Homo sapiens), sequence (P04062 whole entry, looked up): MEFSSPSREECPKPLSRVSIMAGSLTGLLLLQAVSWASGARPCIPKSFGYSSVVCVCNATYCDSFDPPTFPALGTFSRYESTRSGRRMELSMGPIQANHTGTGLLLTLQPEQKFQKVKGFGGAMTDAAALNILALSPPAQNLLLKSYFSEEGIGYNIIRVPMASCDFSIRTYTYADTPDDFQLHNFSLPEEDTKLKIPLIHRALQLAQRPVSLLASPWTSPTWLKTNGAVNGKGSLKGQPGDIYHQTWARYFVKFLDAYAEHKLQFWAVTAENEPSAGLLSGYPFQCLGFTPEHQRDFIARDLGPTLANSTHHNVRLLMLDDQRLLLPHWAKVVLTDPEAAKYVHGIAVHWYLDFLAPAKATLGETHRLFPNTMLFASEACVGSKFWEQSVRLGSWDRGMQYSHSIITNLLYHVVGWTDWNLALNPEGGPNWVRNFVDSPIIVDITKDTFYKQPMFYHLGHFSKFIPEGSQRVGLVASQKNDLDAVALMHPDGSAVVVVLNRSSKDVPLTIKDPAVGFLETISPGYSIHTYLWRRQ

Compound	Potency
O=C(c1cc(-c2ccncc2)nc2ccccc12)N1CCC2(CC1)OCCO2	> 76.9 µM
CC(=O)c1c(O)n(C2CCCCCC2)c(=O)[nH]c1=O	> 76.9 µM
CC(C)c1ccc(O)c(CN2CCN(c3ccccc3)CC2)c1	10.2 µM (active)
Fc1ccc(N2CCN(Cc3ccc4c(c3)OCO4)CC2)cc1	> 76.9 µM
CC(=NCC1CCCO1)c1c(O)n(-c2ccccc2)c(=O)[nH]c1=O (stereo not given)	> 76.9 µM
